# Inconclusive results are not listed. Calls of active or inactive are those of the source. How the source made its calls, unless noted: active means hit-call score of the fitted dose curve at least 0.9, where 1 is the maximum; inactive means score below 0.9.
# Tests used:
# [1] = molecular target: Bile acid receptor (Homo sapiens) (UniProt Q96RI1); test: ATG_FXR_TRANS: Attagene TRANS-FACTORIAL HepG2 Assay for Farnesoid X Receptor (FXR) (AID 2282979; active means hit-call score of the fitted dose curve at least 0.9, where 1 is the maximum;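 further: hits raise reporter mRNA above DMSO so AC50 marks FXR activation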); conditions: HepG2 Attagene TRANS FXR-GAL4 reporter transcription
# Chain of Bile acid receptor (Homo sapiens) (Q96RI1 whole entry, looked up, the tested form may be a part): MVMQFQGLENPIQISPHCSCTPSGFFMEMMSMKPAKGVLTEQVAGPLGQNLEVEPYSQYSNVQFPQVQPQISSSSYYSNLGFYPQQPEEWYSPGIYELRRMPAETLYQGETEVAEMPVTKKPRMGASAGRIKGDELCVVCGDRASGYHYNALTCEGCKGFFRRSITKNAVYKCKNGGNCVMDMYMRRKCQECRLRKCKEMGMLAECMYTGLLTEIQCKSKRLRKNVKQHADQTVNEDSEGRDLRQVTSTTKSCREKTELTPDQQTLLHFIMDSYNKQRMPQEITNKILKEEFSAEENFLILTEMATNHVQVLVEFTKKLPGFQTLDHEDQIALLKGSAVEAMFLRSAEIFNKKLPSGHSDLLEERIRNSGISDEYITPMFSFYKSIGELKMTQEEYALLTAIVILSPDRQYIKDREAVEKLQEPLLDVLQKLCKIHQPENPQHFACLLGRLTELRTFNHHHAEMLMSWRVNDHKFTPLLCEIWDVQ
# How it was run: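 HepG2 cells transiently transfected with reporter constructs in which a chimeric FXR-GAL4 protein drives a GAL4-UAS reporter; 24 h compound exposure. Reporter mRNA measured by RT-PCR, FAM labelling, HpaI digestion and capillary electrophoresis; gain-of-signal versus DMSO.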
# [2] = molecular target: Hepatocyte nuclear factor 4-alpha (Homo sapiens) (UniProt P41235); test: ATG_HNF4a_TRANS: Attagene TRANS-FACTORIAL HepG2 Assay for human Hepatocyte Nuclear Factor 4 alpha (HNF4a) (AID 2282982; active means hit-call score of the fitted dose curve at least 0.9, where 1 is the maximum); conditions: HepG2 HNF4a transactivation reporter, mRNA readout
# Chain of Hepatocyte nuclear factor 4-alpha (Homo sapiens) (P41235 whole entry, looked up, the tested form may be a part): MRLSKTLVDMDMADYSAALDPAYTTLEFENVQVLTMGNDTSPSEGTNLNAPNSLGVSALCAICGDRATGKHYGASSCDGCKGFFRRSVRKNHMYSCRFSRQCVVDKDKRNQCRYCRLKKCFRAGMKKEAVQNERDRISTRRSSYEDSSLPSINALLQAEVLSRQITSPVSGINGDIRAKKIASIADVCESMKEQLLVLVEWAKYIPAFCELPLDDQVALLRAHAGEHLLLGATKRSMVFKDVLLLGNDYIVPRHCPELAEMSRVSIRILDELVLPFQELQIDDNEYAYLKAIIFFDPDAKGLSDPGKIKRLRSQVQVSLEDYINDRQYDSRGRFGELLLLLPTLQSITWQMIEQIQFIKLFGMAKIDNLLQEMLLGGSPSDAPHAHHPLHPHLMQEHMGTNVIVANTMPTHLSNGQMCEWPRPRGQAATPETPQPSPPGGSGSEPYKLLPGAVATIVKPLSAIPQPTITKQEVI
# How it was run: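 In this trans-factorial format, a chimeric HNF4a-GAL4 fusion drives a GAL4-UAS reporter in transfected HepG2 liver cells. After 24 h treatment, reporter mRNA induction is measured by RT-PCR with capillary electrophoresis, relative to DMSO.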
# [3] = ATG_M_06_TRANS: Attagene TRANS-FACTORIAL HepG2 Assay for M06 Transcription Factor (Internal Marker) (AID 2282983; active means hit-call score of the fitted dose curve at least 0.9, where 1 is the maximum); conditions: HepG2 Attagene TRANS M06 internal marker reporter
# How it was run: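 In this multiplexed HepG2 system, compounds are incubated 24 h with cells carrying GAL4-UAS reporter units. Reporter RNA is amplified and resolved by capillary electrophoresis, and induction is scored against DMSO.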
# [4] = molecular target: Transcriptional activator Myb (Homo sapiens) (UniProt P10242); test: ATG_Myb_CIS: Attagene CIS-FACTORIAL HepG2 Assay for human Myeloblastosis (Myb) Proto-Oncogene Transcription Factor (AID 2282986); conditions: HepG2 Attagene CIS-FACTORIAL Myb reporter transcription; actives raise or lower the signal
# How it was run: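 Transiently transfected HepG2 cells, treated 24 h. Reporter mRNA quantified by RT-PCR/capillary electrophoresis; bidirectional fit relative to DMSO.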
# [5] = molecular target: Nuclear respiratory factor 1 (Homo sapiens) (UniProt Q16656); test: ATG_NRF1_CIS: Attagene CIS-FACTORIAL HepG2 Assay for human Nuclear Respiratory Factor 1 (NRF1) Orphan Gene (AID 2282987); conditions: HepG2 NRF1 cis-element reporter, Attagene multiplex; actives raise or lower the signal
# Chain of Nuclear respiratory factor 1 (Homo sapiens) (Q16656 whole entry, looked up, the tested form may be a part): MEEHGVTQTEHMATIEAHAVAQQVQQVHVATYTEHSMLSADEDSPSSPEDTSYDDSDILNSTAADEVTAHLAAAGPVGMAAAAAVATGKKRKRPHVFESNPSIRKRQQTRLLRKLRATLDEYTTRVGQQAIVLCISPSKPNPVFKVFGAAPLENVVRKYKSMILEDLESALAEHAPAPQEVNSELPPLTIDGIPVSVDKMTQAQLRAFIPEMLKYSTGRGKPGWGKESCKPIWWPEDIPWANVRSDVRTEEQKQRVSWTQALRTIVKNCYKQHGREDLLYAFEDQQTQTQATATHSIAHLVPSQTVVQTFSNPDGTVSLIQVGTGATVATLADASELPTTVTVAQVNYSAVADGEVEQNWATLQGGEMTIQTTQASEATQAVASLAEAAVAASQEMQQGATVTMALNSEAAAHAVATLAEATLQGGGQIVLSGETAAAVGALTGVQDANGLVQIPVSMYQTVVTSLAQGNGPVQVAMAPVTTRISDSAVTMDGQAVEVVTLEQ
# How it was run: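 Cells (HepG2, transient MRTU transfection) are exposed to compound for 24 h, then RNA isolated and reporter mRNA amplified and fluorescently labelled. Fragments are separated by capillary electrophoresis; signal change is fitted bidirectionally relative to DMSO.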
# [6] = ATG_NFI_CIS: Attagene CIS-FACTORIAL HepG2 Assay for human Nuclear Factor I (NFI) (AID 2282989); conditions: HepG2 cis-regulatory reporter, NFI response element transcription; actives raise or lower the signal
# How it was run: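 Transfected HepG2 liver cells, exposed 24 h, supplied total RNA for oligo(dT) reverse transcription and reporter-specific PCR. Labelled, HpaI-cut fragments were sized by capillary electrophoresis; DMSO set the baseline for bidirectional fitting.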
# [7] = molecular target: Myc proto-oncogene protein (Homo sapiens) (UniProt P01106); test: ATG_Myc_CIS: Attagene CIS-FACTORIAL HepG2 Assay for human Myelocytomatosis (Myc) Proto-Oncogene Transcription Factor (AID 2282990); conditions: HepG2, Attagene cis-reporter transcription factor activity; actives raise or lower the signal
# Chain of Myc proto-oncogene protein (Homo sapiens) (P01106 whole entry, looked up): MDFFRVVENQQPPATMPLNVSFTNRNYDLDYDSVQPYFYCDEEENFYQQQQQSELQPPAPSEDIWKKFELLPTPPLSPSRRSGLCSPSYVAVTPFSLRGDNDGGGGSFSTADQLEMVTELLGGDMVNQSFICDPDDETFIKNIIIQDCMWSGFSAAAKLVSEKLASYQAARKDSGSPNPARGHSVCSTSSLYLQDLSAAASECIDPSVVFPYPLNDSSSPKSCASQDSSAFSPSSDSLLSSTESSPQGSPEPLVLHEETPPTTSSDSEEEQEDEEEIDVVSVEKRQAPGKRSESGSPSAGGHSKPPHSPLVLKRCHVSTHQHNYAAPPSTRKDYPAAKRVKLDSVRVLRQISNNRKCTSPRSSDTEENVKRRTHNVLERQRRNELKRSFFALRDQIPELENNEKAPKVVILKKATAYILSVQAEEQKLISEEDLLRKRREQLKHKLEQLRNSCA
# How it was run: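 HepG2 cells transiently transfected with multiple cis-promoter-driven reporter transcription units, so endogenous TF activity is read. After 24 h compound exposure, reporter mRNA was quantified by RT-PCR, 6-FAM labelling, HpaI digestion and capillary electrophoresis; bidirectional fit versus DMSO.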
# [8] = ATG_NRF2_ARE_CIS: Attagene CIS-FACTORIAL HepG2 Assay for human Nuclear Factor Erythroid 2 Related Factor 2 (NFR2) response to Antioxidant Response Elements (ARE) (AID 2282992); conditions: HepG2 Attagene ARE/NRF2 reporter, transcription factor activity; actives raise or lower the signal;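 on AC50: reporter mRNA level measured by RT-PCR and capillary electrophoresis fluorescence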
# How it was run: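 Fluorescence intensity of reporter-specific cDNA fragments, separated by capillary electrophoresis, reflects mRNA induction in transfected HepG2 cells at 24 h. Activity is fitted bidirectionally, DMSO serving as baseline.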
# [9] = ATG_Oct_MLP_CIS: Attagene CIS-FACTORIAL HepG2 Assay for human Octamer-Binding Transcription Factor (Oct) (AID 2282993); conditions: HepG2 Attagene cis-factorial Oct reporter, mRNA; actives raise or lower the signal
# How it was run: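 Using HepG2 cells bearing transfected cis-reporter constructs, mRNA induction was read after 24 h by fluorescent RT-PCR and capillary electrophoresis, with DMSO defining baseline for gain- or loss-of-signal fits.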
# [10] = molecular target: Cellular tumor antigen p53 (Homo sapiens) (UniProt P04637); test: ATG_p53_CIS: Attagene CIS-FACTORIAL HepG2 Assay for human p53 Transcription Factor (AID 2282994); conditions: HepG2 p53 cis-element reporter, Attagene mRNA; actives raise or lower the signal
# Chain of Cellular tumor antigen p53 (Homo sapiens) (P04637 whole entry, looked up): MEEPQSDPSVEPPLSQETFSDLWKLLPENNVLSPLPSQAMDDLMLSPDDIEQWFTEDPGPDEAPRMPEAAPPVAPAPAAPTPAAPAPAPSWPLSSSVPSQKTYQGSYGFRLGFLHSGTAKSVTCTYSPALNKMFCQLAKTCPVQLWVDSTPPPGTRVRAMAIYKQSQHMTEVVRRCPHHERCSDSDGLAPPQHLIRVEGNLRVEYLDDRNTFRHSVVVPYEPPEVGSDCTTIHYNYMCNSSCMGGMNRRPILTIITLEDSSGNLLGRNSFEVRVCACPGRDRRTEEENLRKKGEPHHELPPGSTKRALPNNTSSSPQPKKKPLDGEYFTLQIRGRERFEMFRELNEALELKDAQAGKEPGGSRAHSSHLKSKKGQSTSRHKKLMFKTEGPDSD
# How it was run: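 Transiently transfected HepG2 (multiple cis reporter transcription units); exposure 24 h; reporter RNA via RT-PCR, 6-FAM extension, 2 h HpaI digest at 37 C, CE detection; DMSO baseline.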
# [11] = molecular target: Oxysterols receptor LXR-alpha (Homo sapiens) (UniProt Q13133); test: ATG_LXRa_TRANS: Attagene TRANS-FACTORIAL HepG2 Assay for human Liver X Receptor alpha (LXRa) (AID 2282980; active means hit-call score of the fitted dose curve at least 0.9, where 1 is the maximum); conditions: HepG2 Attagene TRANS reporter, LXRa transactivation
# Chain of Oxysterols receptor LXR-alpha (Homo sapiens) (Q13133 whole entry, looked up, the tested form may be a part): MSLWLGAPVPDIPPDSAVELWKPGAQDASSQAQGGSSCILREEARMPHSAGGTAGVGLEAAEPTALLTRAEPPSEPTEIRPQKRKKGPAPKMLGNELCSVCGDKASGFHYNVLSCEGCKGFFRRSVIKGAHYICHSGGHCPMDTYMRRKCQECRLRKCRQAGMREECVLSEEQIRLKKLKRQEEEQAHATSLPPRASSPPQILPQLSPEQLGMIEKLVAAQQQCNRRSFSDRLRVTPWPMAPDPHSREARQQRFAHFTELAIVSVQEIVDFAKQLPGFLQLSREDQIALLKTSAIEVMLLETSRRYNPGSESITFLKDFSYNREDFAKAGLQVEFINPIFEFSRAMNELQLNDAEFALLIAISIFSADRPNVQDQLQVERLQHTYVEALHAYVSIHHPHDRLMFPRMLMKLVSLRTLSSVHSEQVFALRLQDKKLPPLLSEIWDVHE
# How it was run: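 HepG2 cells were transiently transfected with multiplexed reporter units driven by chimeric LXRa–GAL4 fusion proteins, then dosed for 24 h. Reporter mRNA was quantified by RT-PCR, fluorescent labelling and capillary electrophoresis; gain of signal fitted against DMSO baseline.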
# [12] = molecular target: Oxysterols receptor LXR-beta (Homo sapiens) (UniProt P55055); test: ATG_LXRb_TRANS: Attagene TRANS-FACTORIAL HepG2 Assay for human Liver X Receptor beta (LXRb) (AID 2282981; active means hit-call score of the fitted dose curve at least 0.9, where 1 is the maximum); conditions: HepG2 Attagene TRANS GAL4-LXRb reporter, mRNA
# Chain of Oxysterols receptor LXR-beta (Homo sapiens) (P55055 whole entry, looked up, the tested form may be a part): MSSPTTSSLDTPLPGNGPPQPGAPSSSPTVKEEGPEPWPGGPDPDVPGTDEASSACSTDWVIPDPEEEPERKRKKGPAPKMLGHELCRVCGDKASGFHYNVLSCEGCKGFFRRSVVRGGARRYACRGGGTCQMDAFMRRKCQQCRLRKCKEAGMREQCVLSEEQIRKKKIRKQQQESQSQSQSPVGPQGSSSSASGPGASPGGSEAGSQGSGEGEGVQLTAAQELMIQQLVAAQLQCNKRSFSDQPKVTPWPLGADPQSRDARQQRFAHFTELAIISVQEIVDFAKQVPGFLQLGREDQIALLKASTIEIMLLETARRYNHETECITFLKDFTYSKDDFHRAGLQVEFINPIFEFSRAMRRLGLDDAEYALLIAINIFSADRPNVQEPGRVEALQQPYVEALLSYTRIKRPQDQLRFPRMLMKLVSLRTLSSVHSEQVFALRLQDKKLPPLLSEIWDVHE
# How it was run: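 Measures induction of a Gal4-driven reporter transcript in HepG2 cells expressing an exogenous LXRb-Gal4 fusion. Cells are exposed to compound for 24 h before RNA isolation and RT-PCR with capillary electrophoresis detection.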
# [13] = ATG_M_32_TRANS: Attagene TRANS-FACTORIAL HepG2 Assay for M32 Transcription Factor (Internal Marker) (AID 2282984; active means hit-call score of the fitted dose curve at least 0.9, where 1 is the maximum;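 further: transcript level of a background control reporter unit measured by RT-PCR and capillary electrophoresis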); conditions: HepG2 Attagene TRANS M32 internal marker reporter
# How it was run: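 After 24 h dosing of transfected HepG2 cells, total RNA was reverse-transcribed, reporter sequences PCR-amplified, 6-FAM labelled by primer extension and HpaI-digested before capillary electrophoresis. Signal increase over DMSO was fitted.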
# [14] = molecular target: Nuclear receptor subfamily 4 group A member 2 (Homo sapiens) (UniProt P43354); test: ATG_NURR1_TRANS: Attagene TRANS-FACTORIAL HepG2 Assay for human Nuclear Receptor Related Protein 1 (NURR1) (AID 2282985; active means hit-call score of the fitted dose curve at least 0.9, where 1 is the maximum); conditions: HepG2 Attagene TRANS reporter, mRNA readout
# Chain of Nuclear receptor subfamily 4 group A member 2 (Homo sapiens) (P43354 whole entry, looked up, the tested form may be a part): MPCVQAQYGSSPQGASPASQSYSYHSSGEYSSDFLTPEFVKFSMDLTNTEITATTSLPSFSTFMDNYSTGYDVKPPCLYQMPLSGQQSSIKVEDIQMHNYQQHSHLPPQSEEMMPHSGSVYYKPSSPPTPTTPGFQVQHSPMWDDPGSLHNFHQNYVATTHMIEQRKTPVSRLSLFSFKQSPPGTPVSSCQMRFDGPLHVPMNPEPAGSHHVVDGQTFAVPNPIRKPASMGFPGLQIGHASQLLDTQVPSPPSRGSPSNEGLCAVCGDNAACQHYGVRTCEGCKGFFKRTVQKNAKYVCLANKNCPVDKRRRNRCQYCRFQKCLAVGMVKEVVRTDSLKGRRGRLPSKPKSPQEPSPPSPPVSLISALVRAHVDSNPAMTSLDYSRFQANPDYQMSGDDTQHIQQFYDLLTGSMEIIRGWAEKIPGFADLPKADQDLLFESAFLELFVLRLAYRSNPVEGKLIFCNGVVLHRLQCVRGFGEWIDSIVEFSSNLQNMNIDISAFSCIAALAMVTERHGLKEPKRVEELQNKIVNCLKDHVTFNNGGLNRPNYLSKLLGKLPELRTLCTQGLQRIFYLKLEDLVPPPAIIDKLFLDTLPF
# How it was run: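 Chimeric NR-Gal4 fusion activity measured in HepG2 after 24 h treatment. Reporter transcripts detected by RT-PCR and capillary electrophoresis fluorescence; positive-direction curve fitting against DMSO.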
# [15] = ATG_NF_kB_CIS: Attagene CIS-FACTORIAL HepG2 Assay for human Nuclear Factor Kappa B (NF-kB) (AID 2282991); conditions: HepG2 Attagene cis-factorial NF-kB reporter mRNA; actives raise or lower the signal
# How it was run: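 Measures mRNA induction of an NF-kB-responsive cis-element reporter in HepG2 cells transfected with multiple reporter units, sampled 24 h post-dosing; quantified by fluorescence after RT-PCR and capillary electrophoresis, fitted for activation or inhibition against DMSO.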
# [16] = BSK_3C_TissueFactor: BioMAP Diversity Plus: 3C Assay for Tissue Factor Biomarker Activity (AID 2282997); conditions: BioMAP 3C HUVEC, tissue factor biomarker readout; actives raise or lower the signal
# How it was run: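 Readout: Tissue Factor ELISA. Cells: human primary umbilical vein endothelium. Time: 24 h after dosing. Analysis: bidirectional fit, DMSO baseline.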
# [17] = BSK_3C_uPAR: BioMAP Diversity Plus: 3C Assay for Urokinase-type plasminogen activator receptor (uPAR) Biomarker Activity (AID 2282998); conditions: BioMAP 3C HUVEC, uPAR biomarker ELISA; actives raise or lower the signal
# How it was run: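 In this endothelial cell-based assay, human umbilical vein primary cells were treated with chemicals and harvested at 24 h. uPAR was quantified using ELISA, with gains or losses fitted relative to DMSO controls.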
# [18] = BSK_3C_VCAM1: BioMAP Diversity Plus: 3C Assay for Vascular cell adhesion molecule 1 (VCAM1) Biomarker Activity (AID 2282999); conditions: BioMAP 3C HUVEC, VCAM1 ELISA, cytokine-stimulated; actives raise or lower the signal
# How it was run: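 Vascular primary endothelium (human umbilical vein) was exposed to chemicals and assayed 24 h later. VCAM-1 levels came from ELISA, with DMSO serving as baseline for bidirectional fitting.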
# [19] = molecular target: Glucocorticoid receptor (Homo sapiens) (UniProt P04150); test: ATG_GR_TRANS: Attagene TRANS-FACTORIAL HepG2 Assay for human Glucocorticoid Receptor (GR) (AID 2282978; active means hit-call score of the fitted dose curve at least 0.9, where 1 is the maximum;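 further: activators score as hits since higher reporter transcript over DMSO is fitted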); conditions: HepG2 Attagene TRANS GR reporter, mRNA transcription
# Chain of Glucocorticoid receptor (Homo sapiens) (P04150 whole entry, looked up, the tested form may be a part): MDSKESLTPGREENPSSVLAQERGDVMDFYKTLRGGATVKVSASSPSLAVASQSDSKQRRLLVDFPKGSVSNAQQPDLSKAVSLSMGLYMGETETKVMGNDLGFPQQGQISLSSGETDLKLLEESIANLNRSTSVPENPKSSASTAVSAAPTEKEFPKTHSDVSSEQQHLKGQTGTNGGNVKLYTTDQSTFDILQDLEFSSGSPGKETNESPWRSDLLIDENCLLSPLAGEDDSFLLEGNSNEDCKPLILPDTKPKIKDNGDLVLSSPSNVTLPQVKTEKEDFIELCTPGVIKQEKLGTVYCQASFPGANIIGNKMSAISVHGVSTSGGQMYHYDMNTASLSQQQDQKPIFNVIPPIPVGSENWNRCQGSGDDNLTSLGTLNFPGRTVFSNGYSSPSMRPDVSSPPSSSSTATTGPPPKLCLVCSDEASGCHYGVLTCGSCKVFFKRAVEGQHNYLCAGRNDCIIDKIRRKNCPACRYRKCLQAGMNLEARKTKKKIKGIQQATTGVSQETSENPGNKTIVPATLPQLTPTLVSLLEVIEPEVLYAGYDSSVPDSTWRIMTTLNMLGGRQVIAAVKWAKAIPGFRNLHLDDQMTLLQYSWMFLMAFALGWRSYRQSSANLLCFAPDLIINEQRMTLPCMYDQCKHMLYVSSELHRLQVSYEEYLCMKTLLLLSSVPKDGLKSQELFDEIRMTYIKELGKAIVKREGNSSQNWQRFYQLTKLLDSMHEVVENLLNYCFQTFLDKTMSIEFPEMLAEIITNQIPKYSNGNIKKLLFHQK
# How it was run: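 Reporter transcript levels, detected by fluorescence after RT-PCR and capillary electrophoresis, served as the endpoint. HepG2 cells bearing transfected GAL4-UAS reporters responsive to NR-GAL4 chimeras were incubated with compound 24 h; DMSO defined baseline.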
compound,measurement,setting,value
C=CC(O)CCCCC (stereo not given),outcome,[1],inactive
same,outcome,[2],inactive
same,outcome,[3],inactive
same,outcome,[4],inactive
same,outcome,[5],inactive
same,outcome,[6],inactive
same,outcome,[7],inactive
same,AC50,[8],38 µM (active)
same,AC50,[9],45.6 µM (active)
same,outcome,[10],inactive
OCCN1CCOCC1,outcome,[11],inactive
same,outcome,[12],inactive
same,outcome,[2],inactive
same,outcome,[3],inactive
same,outcome,[13],inactive
same,outcome,[14],inactive
same,outcome,[4],inactive
same,outcome,[5],inactive
same,outcome,[6],inactive
same,outcome,[7],inactive
same,outcome,[15],inactive
same,outcome,[8],inactive
same,outcome,[9],inactive
same,outcome,[16],inactive
same,outcome,[17],inactive
same,outcome,[18],inactive
CCC(=O)OC/C=C(\C)CCC=C(C)C,outcome,[19],inactive
same,outcome,[2],inactive
same,outcome,[3],inactive
same,outcome,[5],inactive
same,outcome,[6],inactive
same,outcome,[7],inactive
same,outcome,[15],inactive
same,outcome,[8],inactive
same,outcome,[9],inactive
same,outcome,[10],inactive
COc1ccc(OC)cc1,outcome,[19],inactive
same,outcome,[2],inactive
same,outcome,[3],inactive
same,outcome,[4],inactive
same,outcome,[5],inactive
same,outcome,[6],inactive
same,outcome,[7],inactive
same,outcome,[15],inactive
same,outcome,[8],inactive
same,outcome,[9],inactive
same,outcome,[10],inactive
CCCCCCCCSCc1cc(C)c(O)c(CSCCCCCCCC)c1,outcome,[1],inactive
same,outcome,[12],inactive
same,outcome,[2],inactive
same,outcome,[3],inactive
same,outcome,[13],inactive
same,outcome,[14],inactive
same,outcome,[4],inactive
same,outcome,[6],inactive
same,outcome,[7],inactive
same,outcome,[15],inactive
same,outcome,[8],inactive
same,outcome,[9],inactive
same,outcome,[10],inactive
[Cl][Dy]([Cl])[Cl],outcome,[1],inactive
same,outcome,[11],inactive
same,outcome,[12],inactive
same,outcome,[2],inactive
same,outcome,[4],inactive
same,outcome,[5],inactive
same,outcome,[6],inactive
same,outcome,[7],inactive
same,outcome,[8],inactive
same,outcome,[9],inactive
same,outcome,[10],inactive
CC12CCC(C1)C(C)(C)C2O (stereo not given),outcome,[1],inactive
same,outcome,[12],inactive
same,outcome,[2],inactive
same,outcome,[3],inactive
same,outcome,[14],inactive
same,outcome,[4],inactive
same,outcome,[7],inactive
same,outcome,[8],inactive
same,outcome,[10],inactive
CCCCCC1CCC(=O)O1 (stereo not given),outcome,[19],inactive
same,outcome,[14],inactive
same,outcome,[4],inactive
same,outcome,[6],inactive
same,outcome,[7],inactive
same,outcome,[15],inactive
same,outcome,[8],inactive
same,outcome,[9],inactive
same,outcome,[10],inactive
CCn1cc(C(=O)O)c(=O)c2ccc(C)nc21,outcome,[1],inactive
same,outcome,[3],inactive
same,outcome,[13],inactive
same,outcome,[4],inactive
same,outcome,[5],inactive
same,outcome,[6],inactive
same,outcome,[7],inactive
same,outcome,[8],inactive
same,outcome,[9],inactive
same,outcome,[16],inactive
same,outcome,[17],inactive
same,outcome,[18],inactive
COc1ccc(N)c(C)c1,outcome,[1],inactive
same,outcome,[11],inactive
same,outcome,[12],inactive
same,outcome,[2],inactive
same,outcome,[14],inactive
same,outcome,[4],inactive
same,outcome,[5],inactive
same,outcome,[6],inactive
same,outcome,[7],inactive
same,outcome,[15],inactive
same,AC50,[8],46.3 µM (active)
same,outcome,[9],inactive
CCCCCCC(O)CCOC(C)=O (stereo not given),outcome,[1],inactive
same,outcome,[11],inactive
same,outcome,[2],inactive
same,outcome,[3],inactive
same,outcome,[4],inactive
same,outcome,[6],inactive
same,outcome,[7],inactive
same,outcome,[15],inactive
same,outcome,[8],inactive
same,outcome,[9],inactive
same,outcome,[10],inactive
CC(=O)C1C(=O)C=C(C)OC1=O (stereo not given),outcome,[1],inactive
same,outcome,[3],inactive
same,outcome,[13],inactive
same,outcome,[14],inactive
same,outcome,[4],inactive
same,outcome,[5],inactive
same,outcome,[6],inactive
same,outcome,[7],inactive
same,outcome,[8],inactive
same,outcome,[9],inactive
same,outcome,[10],inactive
